High-throughput results (PubChem)
Rows were chosen to be rich in hits. Some 0.52% of all compounds tested hit in one or more screens of this group.
Vif-A3G inh – Vif-A3G binding inhibition | HeLa A3G-eYFP + Vif (tagged APOBEC3G with the HIV-1 protein that degrades it), YFP fluorescence, overnight | Potency, µM (top dose mostly 46.1 µM), for inactives: at the highest dose activity, negative = active, actives largely listed as inhibitors | actives 0.076% (n = 410,000); note: % is set by controls: 0 for no effect and ±100 for the full control effect; nearly all actives have a fitted effect of over 60% in size
Target sequence (Q9HC16 whole entry, looked up): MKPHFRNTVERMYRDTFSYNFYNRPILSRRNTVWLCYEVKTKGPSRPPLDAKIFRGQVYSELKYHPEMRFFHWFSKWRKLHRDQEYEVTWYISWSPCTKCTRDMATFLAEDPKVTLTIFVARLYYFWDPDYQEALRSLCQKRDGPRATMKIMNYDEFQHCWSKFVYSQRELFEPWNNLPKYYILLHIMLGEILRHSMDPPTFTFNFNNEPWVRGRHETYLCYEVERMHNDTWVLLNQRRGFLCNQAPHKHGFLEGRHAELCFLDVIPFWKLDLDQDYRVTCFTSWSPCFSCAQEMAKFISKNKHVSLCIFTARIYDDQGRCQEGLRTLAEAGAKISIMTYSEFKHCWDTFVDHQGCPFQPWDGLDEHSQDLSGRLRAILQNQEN
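HeLa cells stably expressing Vif and C-terminally eYFP-tagged A3G, seeded overnight at 37 deg C, then exposed to compound by pintool overnight at 37 deg C. Rise in yellow fluorescence (Ex 488/Em 500-530, Acumen) marks blocked Vif-driven A3G degradation.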
PINK1 expr mod – modulators of PINK1 expression | PINK1 immunofluorescence, high-content cytometry, 24 h | Potency, µM (series often up to 76.6 µM), inactives show at the highest dose activation (PINK1 increase), actives largely listed as activators | actives 0.2% (n = 410,000) | AID 624263; active = well fitted activation curve with a large enough effect; inconclusive = small, poorly fitted or top-dose-only effect; cell line not stated here; note: % of control where 0% means no effect; nearly all actives have a fitted effect of over 65% in size
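Fluorescence from anti-PINK1 antibody, together with nuclear and cell stains, was scanned on a laser-scanning cytometer. Before staining, stable-line cells were incubated 24 hours with compounds at 5 concentrations; primary antibody 12 h at 10 degrees C.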
Vif-APOBEC3F blk – Vif-A3F binding inhibition; HeLa A3F-eYFP + Vif (tagged APOBEC3F with the HIV-1 protein that degrades it), YFP fluorescence increase; Potency, µM (highest dose often 46.1 µM), inactives show at the highest dose activity, negative = active; actives 0.2% (n = 390,000); AID 602313; note: % of control where 0% means no effect; nearly all actives have a fitted effect of over 65% in size
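HeLa cells stably expressing A3F-eYFP plus Vif, plated and incubated overnight at 37 deg C, then exposed to compounds overnight at 37 deg C. Blocked degradation read as raised yellow fluorescence (Ex 488/Em 500-530).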
Epigenetic derep – derepresses silenced GFP reporter in murine cells. actives 0.2% (n = 280,000). Potency, µM (top dose mostly 53.9 µM), for inactives: at the top dose GFP activation, hits mostly activators. AID 1865. murine LDR cells, GFP reporter derepression, 30 h; note: % of control where 0% means no effect; nearly all actives have a fitted effect of over 60% in size
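Murine LDR cells bearing a silenced CMV-driven GFP reporter were exposed to compound for 30 h at 37 C. After PBS washes, GFP-positive cells (20-120 um objects) counted by laser-scanning microplate cytometry.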
Active calls of the source: *; [ ] = remark or other dose. Unless noted, calls come from the whole dose curve; as a rule, active = well fitted curve in the direction sought with a large enough effect; inconclusive = small, poorly fitted or top-dose-only effect, or another doubt; inactive = no such curve, though single readings can be large; an effect the other way counts as inactive or inconclusive. Potency is the fitted concentration of half-maximal effect.

COc1ccc(-c2cc(C(F)(F)F)c(C#N)c(SCC(=O)Nc3ccccc3C#N)n2)cc1 was read as Vif-A3G inh -21.3%, PINK1 expr mod inconclusive and Epigenetic derep 7.94µM*.
For CCOC(=O)c1c(NC(=O)c2ccc(C)cc2)sc2c1CCCCC2 the results were Vif-A3G inh -5.2%, PINK1 expr mod 2.0%, Vif-APOBEC3F blk -4.2% and Epigenetic derep -1.6%.
CN1CCCC(CN(C)C(=O)c2cnn(-c3nccc(-c4ccccc4C(F)(F)F)n3)c2C2CC2)C1 (stereo not given) was read as PINK1 expr mod -0.3%.
`O=C(Oc1c(CN2CCOCC2)cc(Cl)c2cccnc12)c1ccccc1Br` gave Vif-A3G inh -27.7%, PINK1 expr mod 6.5%, Vif-APOBEC3F blk inconclusive and Epigenetic derep inconclusive.
`CCCN1C=CC(=CC=C(C#N)C#N)C=C1` gave Vif-A3G inh 12.6µM*, PINK1 expr mod inconclusive, Vif-APOBEC3F blk inconclusive and Epigenetic derep 0.9%.
`Cc1c(C(=O)NCC2CC2)sc2ncnc(NCCN3CCCCC3)c12` gave PINK1 expr mod 1.3%.
Screening CCN1C(=O)/C(=C2/Sc3ccccc3N2CC)SC1=S returned Vif-A3G inh -2.5%, PINK1 expr mod 8.0% and Vif-APOBEC3F blk 1.2%.
`COCCNC(=S)N/N=C(\C)c1ccc2cc(OC)ccc2c1` gave Vif-A3G inh -13.8%, PINK1 expr mod 2.2%, Vif-APOBEC3F blk -1.3% and Epigenetic derep 7.94µM*.
Cc1nc2c3cc(F)ccc3n(Cc3ccccc3)c2s1 was read as Vif-A3G inh 6.31µM*, PINK1 expr mod 6.0%, Vif-APOBEC3F blk -27.7% and Epigenetic derep 0.0%.
`CCOC(=O)c1ccc(NC(=O)CSc2nc(-c3cccs3)cc(C(F)(F)F)c2C#N)cc1` gave Vif-A3G inh inconclusive, PINK1 expr mod 0.1%, Vif-APOBEC3F blk 3.98µM* and Epigenetic derep 10µM*.
For CCCCCNC(=O)C(C#N)c1nc2ccccc2nc1N1CCCC1 (stereo not given) the results were Vif-A3G inh -17.4%, PINK1 expr mod 5.4%, Vif-APOBEC3F blk 7.08µM* and Epigenetic derep 0.0%.
For CC(=O)NC(c1cc(Cl)c2ccccc2c1O)C(C)C (stereo not given) the results were Vif-A3G inh inconclusive, PINK1 expr mod 11.8% and Vif-APOBEC3F blk 4.3%.
CCCCCCSc1ccc(-c2nc3cc(C)ccn3c2NC2CCCCC2)cc1 was read as Vif-A3G inh -4.6%, PINK1 expr mod 17.8µM* and Vif-APOBEC3F blk inconclusive.
`O=C(Nc1cccc(-c2nc3ncccc3o2)c1)c1sc2ccccc2c1Cl` gave Vif-A3G inh -2.0%, PINK1 expr mod inconclusive, Vif-APOBEC3F blk -5.7% and Epigenetic derep -1.3%.
For COCc1c(C(=O)N2CCN(c3ccccc3)CC2)cnn1-c1nccc(-c2ccco2)n1 the results were PINK1 expr mod 3.9%.
`O=C(NCc1cc(C(F)(F)F)ccc1Cl)c1cccc2c1C(=O)c1ccc(N3CCCCC3)cc1S2(=O)=O` gave Vif-A3G inh -10.3%, PINK1 expr mod 6.4% and Vif-APOBEC3F blk -4.9%.
O=C(c1ccc2c(c1)CCN2S(=O)(=O)c1ccccc1)N1CCN(c2cccc(Cl)c2)CC1 was read as Vif-A3G inh -1.8%, PINK1 expr mod -0.7%, Vif-APOBEC3F blk 4.3% and Epigenetic derep -1.5%.
Screening COC(=O)[C@@H]1[C@@H]2C[C@H]3c4[nH]c5cc(OC)ccc5c4CCN3C[C@@H]2C[C@H](OC(=O)c2cc(OC)c(OC)c(OC)c2)[C@H]1OC returned Epigenetic derep 7.9%[16.9 µM].
For O=C(Nc1cccc(-c2nc3ncccc3o2)c1)c1sc2cc(Cl)ccc2c1Cl the results were Vif-A3G inh -0.7%, PINK1 expr mod 10µM*, Vif-APOBEC3F blk -7.2% and Epigenetic derep 1.2%.
For C=CC(=O)N1CCC[C@@H](n2nc(-c3ccc(Oc4ccccc4)cc3)c3c(N)ncnc32)C1 the results were Vif-A3G inh -3.3%[92.2 µM] and PINK1 expr mod -1.2%[153 µM].
`CCC(C(=O)NCCc1cc(OC)ccc1OC)n1nc(C)c2sc3ccccc3c2c1=O` (stereo not given) gave Vif-A3G inh -9.0%, PINK1 expr mod 3.2%, Vif-APOBEC3F blk -5.5% and Epigenetic derep 12.6µM*.
Screening CN1C(=O)/C(=C\c2ccc(N(C)C)cc2)OC1=S returned Vif-A3G inh inconclusive, PINK1 expr mod 31.6µM* and Vif-APOBEC3F blk inactive.
Screening Cc1ccc(S(=O)(=O)/N=C(/Nc2ccc([N+](=O)[O-])cc2[N+](=O)[O-])c2ccccc2)cc1 returned Vif-A3G inh -0.6%, PINK1 expr mod 35.5µM* and Vif-APOBEC3F blk -11.2%.
CC(=O)OCc1cnc(C)c2oc(=O)c(C(=O)Nc3ccc(F)cc3C)cc12 was read as Vif-A3G inh -2.5%, PINK1 expr mod 1.9%, Vif-APOBEC3F blk -7.1% and Epigenetic derep 4.6%.
CCn1c(SCC(=O)N2CCN(c3ccccc3)CC2)nnc1-c1cc2cc(Cl)ccc2o1 was read as Vif-A3G inh 1.3%, PINK1 expr mod 11.2µM*, Vif-APOBEC3F blk -3.6% and Epigenetic derep -7.9%.
CCC1CN(CCNC(=O)C2CCCCN2C)Cc2cc(OC)ccc2O1 (stereo not given) was read as PINK1 expr mod -0.3%.
`Cc1cccc(CN2CCN(C(c3ccccc3)c3ccc(Cl)cc3)CC2)c1` (stereo not given) gave Vif-A3G inh -3.4%, PINK1 expr mod 35.5µM*, Vif-APOBEC3F blk -5.6% and Epigenetic derep 0.0%.
For O=C(/C=C/c1ccc(F)cc1)NCC1Cc2cccc(-c3ncccn3)c2O1 (stereo not given) the results were PINK1 expr mod 1.4%.
`CCOC(=O)c1ccc(-c2ccc(/C=C(\C#N)c3nc4ccc(C)cc4[nH]3)o2)cc1` gave PINK1 expr mod 5.8% and Epigenetic derep 1.58µM*.
For COc1cccc(C2Nc3ccc4ccccc4c3C3=C2C(=O)CCC3)c1O (stereo not given) the results were Vif-A3G inh inconclusive, PINK1 expr mod 6.3% and Vif-APOBEC3F blk 11.2µM*.
O=C1CCCC2=C1C1(CCCC1)N=C(Nc1nc3ccccc3s1)N2 was read as Vif-A3G inh 0.9%, PINK1 expr mod 11.2µM*, Vif-APOBEC3F blk -8.2% and Epigenetic derep inconclusive.
Cc1cnc(-n2ncc(C(=O)NCc3ccncc3)c2C2CC2)nc1-c1cccs1 was read as PINK1 expr mod 0.9%.
`Nc1ncnc2c1ncn2[C@@H]1O[C@H](CNCc2ccc(OCC(=O)Nc3ccccn3)cc2)[C@@H](O)[C@H]1O` gave Vif-A3G inh -4.2%, PINK1 expr mod -1.3% and Vif-APOBEC3F blk 5.2%.
For COc1ccc(NS(=O)(=O)c2cc([N+](=O)[O-])ccc2N/N=C\c2c(C)[nH]c3ccccc23)cc1 the results were Vif-A3G inh -15.4%, PINK1 expr mod 2.9%, Vif-APOBEC3F blk inconclusive and Epigenetic derep 10µM*.
For CC1(C)CC(=Cc2cc(O)ccc2[N+](=O)[O-])C(=O)c2ccccc21 the results were Vif-A3G inh -16.7%, PINK1 expr mod 20µM* and Vif-APOBEC3F blk -17.3%.
For COc1ccc2c(c1)CCc1cnc(-n3ncc(C(=O)N(C)CCc4ccccn4)c3C)nc1-2 the results were PINK1 expr mod 1.3%.
